Tested on: BTK
Conditions: concentration: 1 μM, replicates: in singlicate; n = 1
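Note: KINOMEscan kinase panel screen.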

Point of comparison: `Cc1cc(Nc2nc(-c3cccc(C)n3)nc3ccccc23)ccn1` [GW872411], “%Inh” value 0%. Against it:
- Cc1cccc(-c2cc(-c3c[nH]nc3-c3ccccn3)ccn2)c1 [GW679395] — the same, 0%
- COc1ccc(-c2coc3ccc(-c4nnc(SCc5cccc(C#N)c5)o4)cc23)cc1 — the same, 0%
- COc1ccc(CNC(=O)NC2CCN(c3ccnc(Nc4ccc(F)cc4)n3)C2)cc1 (centres unmarked) [GSK1379706] — higher, 18%
- COc1cc2ncn(-c3cc(OCc4ccncc4Br)c(C(N)=O)s3)c2cc1OC [GW854278] — the same, 0%
- Cc1nnc(-c2ccc(C)c(-c3ccc(C(=O)O)cc3)c2)o1 [GW608005] — the same, 0%
- COc1cc2ncn(-c3cc(OCCCc4ccccc4)c(C(N)=O)s3)c2cc1OC [GSK205189] — the same, 0%
- Cc1ccc(-c2ccc3c(ccc4sc5c(c43)NC[C@@H](C)N=C5N(C)C)n2)cn1 — the same, 0%
- CCc1ccc(-c2ccc3c(c2)-c2nn(C)cc2S(=O)(=O)N3C)cc1 — higher, 13%
- Nc1n[nH]c2ncc(-c3ccccc3)cc12 [SB-517081] — the same, 0%
- Nc1ncnc2c1ncn2-c1cccc2ccccc12 [SKF-97184] — the same, 0%
- O=C(NCCNc1ccnc(Nc2ccc(F)cc2)n1)Nc1ccc2c(c1)OCO2 [GSK1379882] — the same, 0%
- O=C(Nc1n[nH]c2nc(-c3ccccc3)c(Br)cc12)C1CC1 [SB-708998] — the same, 0%
- Cl.NS(=O)(=O)c1cccc(Nc2cc(-c3ccc(F)cc3)n[nH]2)c1 [GW824645] — the same, 0%

Source: article PMC5540273 (PLoS ONE, 2017)
